# Several values for one entry are separate records, joined by “and”; a condition that tells them apart may be missing. Equal values may be shown once. Out of some 5,500 compounds screened, about 2,000 (36%) were called active. About 18% were inconclusive and are not listed. Cut-off read from the data, not from the text of the source: active = normalized growth mostly below about 0.91 (no sharp cut-off); inconclusive = no clear call, values can overlap the other calls; inactive = mostly above about 0.92. This is one part of the list.
# Test: chemical genetic growth profiling, strain panel (AID 1159580);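 note: tested at 20 µM; growth read once vehicle control cultures reached saturation at 30 °C; 1 = growth at the plate median or of vehicle wells; lower values mean less growth of the strain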
# Settings: S. cerevisiae deletion strains, growth OD
smiles,measurement,setting,value
CC(=O)Nc1nnc(S(N)(=O)=O)s1,normalized growth,"locus YAL013W, strain DEP1, stronger effect = lower value",0.987 (inactive)
same,normalized growth,"locus YAL021C, strain ccr4, stronger effect = lower value",1 (inactive)
same,normalized growth,"locus YAL026C, strain drs2, stronger effect = lower value",1 (inactive)
same,normalized growth,"locus YAL030W, strain snc1, stronger effect = lower value",1.02 (inactive)
same,normalized growth,"locus YAL040C, strain CLN3, stronger effect = lower value",0.992 (inactive)
same,normalized growth,"locus YBL061C, strain skt5, stronger effect = lower value",1.01 (inactive)
same,normalized growth,"locus YBR009C, strain hhf1, stronger effect = lower value",0.991 (inactive)
same,normalized growth,"locus YBR021W, strain FUR4, stronger effect = lower value",0.944 (inactive)
same,normalized growth,"locus YBR023C, strain chs3, stronger effect = lower value",1.01 (inactive)
same,normalized growth,"locus YBR171W, strain sec66, stronger effect = lower value",1.02 (inactive)
same,normalized growth,"locus YBR229C, strain ROT2, stronger effect = lower value",0.95 (inactive)
same,normalized growth,"locus YBR231C, strain swc5, stronger effect = lower value",1.01 (inactive)
same,normalized growth,"locus YBR279W, strain paf1, stronger effect = lower value",1.01 (inactive)
same,normalized growth,"locus YCL011C, strain gbp2, stronger effect = lower value",1.02 (inactive)
same,normalized growth,"locus YCL016C, strain dcc1, stronger effect = lower value",1 (inactive)
same,normalized growth,"locus YCL029C, strain bik1, stronger effect = lower value",0.987 (inactive)
same,normalized growth,"locus YCL061C, strain MRC1 (second series), stronger effect = lower value",0.999 (inactive)
same,normalized growth,"locus YCL069W, strain vba3, stronger effect = lower value",1.02 (inactive)
same,normalized growth,"locus YCR088W, strain abp1, stronger effect = lower value",1.01 (inactive)
same,normalized growth,"locus YDL005C, strain med2, stronger effect = lower value",0.997 (inactive)
same,normalized growth,"locus YDL035C, strain GPR1, stronger effect = lower value",0.538 (active)
same,normalized growth,"locus YDL040C, strain nat1, stronger effect = lower value",1.01 (inactive)
same,normalized growth,"locus YDL074C, strain BRE1, stronger effect = lower value",0.709 (active)
same,normalized growth,"locus YDL101C, strain DUN1, stronger effect = lower value",0.878 (active)
same,normalized growth,"locus YDL134C, strain PPH21, stronger effect = lower value",0.621 (active)
same,normalized growth,"locus YDL185W, strain tfp1, stronger effect = lower value",0.998 (inactive)
same,normalized growth,"locus YDL192W, strain arf1, stronger effect = lower value",0.915 (active)
same,normalized growth,"locus YDR001C, strain nth1, stronger effect = lower value",1.01 (inactive)
same,normalized growth,"locus YDR069C, strain doa4, stronger effect = lower value",1.01 (inactive)
same,normalized growth,"locus YDR101C, strain arx1, stronger effect = lower value",0.998 (inactive)
same,normalized growth,"locus YDR137W, strain rgp1, stronger effect = lower value",1 (inactive)
same,normalized growth,"locus YDR159W, strain sac3, stronger effect = lower value",0.99 (inactive)
same,normalized growth,"locus YDR162C, strain NBP2, stronger effect = lower value",0.126 (active)
same,normalized growth,"locus YDR195W, strain ref2",1.01 (inactive)
same,normalized growth,"locus YDR297W, strain sur2, stronger effect = lower value",1.01 (inactive)
same,normalized growth,"locus YDR318W, strain mcm21, stronger effect = lower value",0.917 (active)
same,normalized growth,"locus YDR334W, strain swr1, stronger effect = lower value",1.01 (inactive)
same,normalized growth,"locus YDR335W, strain msn5, stronger effect = lower value",1 (inactive)
same,normalized growth,"locus YDR388W, stronger effect = lower value",0.959 (inactive)
same,normalized growth,"locus YDR392W, strain spt3, stronger effect = lower value",1 (inactive)
same,normalized growth,"locus YDR502C, strain sam2, stronger effect = lower value",0.943 (inactive)
same,normalized growth,"locus YEL003W, strain gim4, stronger effect = lower value",1.01 (inactive)
same,normalized growth,"locus YEL037C, strain rad23, stronger effect = lower value",1.02 (inactive)
same,normalized growth,"locus YEL061C, strain CIN8 (second series), stronger effect = lower value",1.02 (inactive)
same,normalized growth,"locus YEL061C, strain CIN8, stronger effect = lower value",0.728 (active)
same,normalized growth,"locus YER002W, strain NOP16, stronger effect = lower value",1.03 (inactive)
same,normalized growth,"locus YER015W, strain faa2, stronger effect = lower value",0.997 (inactive)
same,normalized growth,"locus YER016W, strain bim1, stronger effect = lower value",0.99 (inactive)
same,normalized growth,"locus YER110C, stronger effect = lower value",1.01 (inactive)
same,normalized growth,"locus YER111C, strain swi4, stronger effect = lower value",1.01 (inactive)
same,normalized growth,"locus YER155C, strain BEM2 (second series), stronger effect = lower value",1.03 (inactive)
same,normalized growth,"locus YER155C, strain BEM2, stronger effect = lower value",1.01 (inactive)
same,normalized growth,"locus YER167W, strain BCK2, stronger effect = lower value",0.748 (active)
same,normalized growth,"locus YFR010W, strain ubp6, stronger effect = lower value",1.03 (inactive)
same,normalized growth,"locus YGL078C, strain dbp3, stronger effect = lower value",1 (inactive)
same,normalized growth,"locus YGL086W, strain mad1, stronger effect = lower value",0.864 (active)
same,normalized growth,"locus YGL167C, strain pmr1, stronger effect = lower value",1.01 (inactive)
same,normalized growth,"locus YGL173C, strain kem1, stronger effect = lower value",1.02 (inactive)
same,normalized growth,"locus YGL227W, strain vid30, stronger effect = lower value",1.01 (inactive)
same,normalized growth,"locus YGL240W, strain doc1, stronger effect = lower value",1.01 (inactive)
same,normalized growth,"locus YGL248W, strain PDE1, stronger effect = lower value",0.585 (active)
same,normalized growth,"locus YGL253W, strain hxk2, stronger effect = lower value",1.01 (inactive)
same,normalized growth,"locus YGR078C, strain PAC10, stronger effect = lower value",0.477 (active)
same,normalized growth,"locus YGR135W, strain pre9, stronger effect = lower value",0.81 (active)
same,normalized growth,"locus YGR252W, strain gcn5, stronger effect = lower value",0.824 (inactive)
same,normalized growth,"locus YHR013C, strain ard1, stronger effect = lower value",1.02 (inactive)
same,normalized growth,"locus YHR027C, strain rpn1, stronger effect = lower value",0.999 (inactive)
same,normalized growth,"locus YHR030C, strain SLT2, stronger effect = lower value",0.707 (active) and 1 (inactive)
same,normalized growth,"locus YHR079C, strain IRE1 (second series), stronger effect = lower value",0.996 (inactive)
same,normalized growth,"locus YHR079C, strain IRE1, stronger effect = lower value",0.969 (inactive)
same,normalized growth,"locus YHR094C, strain hxt1, stronger effect = lower value",0.985 (inactive)
same,normalized growth,"locus YHR129C, strain ARP1, stronger effect = lower value",0.728 (active)
same,normalized growth,"locus YHR142W, strain chs7, stronger effect = lower value",1.01 (inactive)
same,normalized growth,"locus YHR200W, strain rpn10, stronger effect = lower value",0.985 (inactive)
same,normalized growth,"locus YIL066C, strain RNR3, stronger effect = lower value",0.24 (active)
same,normalized growth,"locus YIL073C, strain SPO22, stronger effect = lower value",0.202 (active)
same,normalized growth,"locus YIL125W, strain kgd1, stronger effect = lower value",1.01 (inactive)
same,normalized growth,"locus YIR030C, strain dcg1, stronger effect = lower value",1.01 (inactive)
same,normalized growth,"locus YJL092W, strain hpr5, stronger effect = lower value",1.02 (inactive)
same,normalized growth,"locus YJL095W, strain BCK1 (second series), stronger effect = lower value",1.01 (inactive)
same,normalized growth,"locus YJL095W, strain BCK1, stronger effect = lower value",0.773 (active) and 0.995 (inactive)
same,normalized growth,"locus YJL115W, strain asf1, stronger effect = lower value",1.02 (inactive)
same,normalized growth,"locus YJL129C, strain trk1, stronger effect = lower value",1.02 (inactive)
same,normalized growth,"locus YJL134W, strain LCB3, stronger effect = lower value",0.938 (inactive)
same,normalized growth,"locus YJL154C, strain vps35, stronger effect = lower value",1.02 (inactive)
same,normalized growth,"locus YJL164C, strain tpk1, stronger effect = lower value",1 (inactive)
same,normalized growth,"locus YJL166W, strain qcr8, stronger effect = lower value",1.01 (inactive)
same,normalized growth,"locus YJL168C, strain set2, stronger effect = lower value",0.979 (inactive)
same,normalized growth,"locus YJL187C, strain SWE1 (second series), stronger effect = lower value",0.793 (active)
same,normalized growth,"locus YJR043C, strain POL32, stronger effect = lower value",0.398 (active)
same,normalized growth,"locus YJR066W, strain TOR1, stronger effect = lower value",0.97 (inactive)
same,normalized growth,"locus YJR075W, strain HOC1, stronger effect = lower value",1.01 (inactive)

# From PubChem BioAssay AID1159580 (chemical genetic matrix, 2015)
